# Source: PubChem BioAssay
# Many of the other results were omitted from the sample, so hits are more common in it than they were.
# HT1080-NT tox: qHTS for induction of synthetic lethality in tumor cells producing 2HG: qHTS for the HT-1080-NT fibrosarcoma cell line; AID 686970, 2013; 1.6% of 360,000 active; Potency, µM (series often up to 46.1 µM), without a hit: at the top dose activity, negative = less viability, usual class: cytotoxic; HT-1080-NT fibrosarcoma viability, CellTiter-Glo ATP luminescence, 48 h;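 further: NT is the 2HG producing partner of a matched IDH1 knockdown line; potency means the concentration at half of the fitted maximal effect; 0% = DMSO-treated cells and -100% = media-only wells without cells; nearly all actives have a fitted effect of over 55% in size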
#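 Viability of the 2HG-overproducing fibrosarcoma line after 48 hours of compound exposure at 37 degrees C was determined by luminescence with CellTiter-Glo, and concentration-effect curves were then fitted and categorized.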
# IL1B secr inh: qHTS for Inhibitors of Inflammasome Signaling: IL-1-beta AlphaLISA Primary Screen; THP-1 LPS/ATP IL-1B secretion, AlphaLISA, 16 h; stronger effect = lower value; activity change, % at 57.5 µM; 4.7% of 360,000 active; in the data active means activity change below about -50%; inconclusive means mostly about -30% to -49%
#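 Secreted IL-1B measured by AlphaLISA bead assay after 16 h compound exposure of THP-1 cells; compounds (final up to 57.5 uM) added 1 h before LPS (250 ng/mL) and ATP (1.25 mM) stimulation; lower signal means less secretion.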
# TDP1 cell noCPT: qHTS for Inhibitors of human tyrosyl-DNA phosphodiesterase 1 (TDP1): qHTS in cells in absence of CPT. AID 686978, 2013. 15% of 420,000 active. Potency, µM (series often up to 46.2 µM), inactives show top-dose activity change, negative = growth inhibition, usual class: inhibitors. DT40 Tdp1-/- hTDP1 cells, no CPT, ATP luminescence, 48 h; further: potency means the concentration at half of the fitted maximal effect; nearly all actives have a fitted effect of over 55% in size
#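 DT40 Tdp1-/-;hTDP1 cells, no CPT (DMSO vehicle only), 400 cells/well; compounds pin-transferred; ≥48 hr, 37 °C; CellTiter-Glo 30 min RT dark, luminescence read.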
# ALOX12 inh: Primary qHTS assay for inhibitors of human arachidonate 12S-lipoxygenase (ALOX12): Round 2; Polyunsaturated fatty acid lipoxygenase ALOX12 (Homo sapiens), P18054; purified 12hLO, xylenol orange hydroperoxide absorbance; Potency, µM (series often up to 108 µM), for the others: top-dose activity change, negative = inhibition, most hits filed as inhibitors; 1.1% of 580,000 active; further: potency means the concentration at half of the fitted maximal effect
# Target sequence (P18054 whole entry, looked up): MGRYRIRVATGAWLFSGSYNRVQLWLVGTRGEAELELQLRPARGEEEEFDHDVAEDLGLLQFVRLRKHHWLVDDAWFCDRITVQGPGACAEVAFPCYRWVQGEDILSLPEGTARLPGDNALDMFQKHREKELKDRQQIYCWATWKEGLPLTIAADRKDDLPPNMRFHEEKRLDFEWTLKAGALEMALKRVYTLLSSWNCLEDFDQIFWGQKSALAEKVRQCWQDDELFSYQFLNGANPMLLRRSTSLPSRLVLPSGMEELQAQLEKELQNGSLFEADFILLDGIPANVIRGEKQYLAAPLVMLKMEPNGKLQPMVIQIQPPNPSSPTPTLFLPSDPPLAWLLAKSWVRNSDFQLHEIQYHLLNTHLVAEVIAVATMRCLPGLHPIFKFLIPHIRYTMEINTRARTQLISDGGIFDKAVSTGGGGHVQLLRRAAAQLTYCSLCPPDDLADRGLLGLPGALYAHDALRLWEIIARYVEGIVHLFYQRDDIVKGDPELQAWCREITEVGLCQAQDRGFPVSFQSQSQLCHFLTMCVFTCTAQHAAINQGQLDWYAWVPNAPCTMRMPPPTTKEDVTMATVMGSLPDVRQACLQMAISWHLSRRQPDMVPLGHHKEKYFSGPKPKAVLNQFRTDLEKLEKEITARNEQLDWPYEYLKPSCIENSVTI
#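 Purified human 12hLO (150 nM final) in 25 mM Hepes, 0.01% Triton X-100, pH 7.0 was preincubated 15 min at room temperature with compound. Then 40 uM arachidonic acid was added, 30 min. Hydroperoxide was read by Fe-XO absorbance ratio 573/405 nm.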
# HT1080 IDH1KD tx: qHTS for induction of synthetic lethality in tumor cells producing 2HG: qHTS for the HT-1080-IDH1KD cell line | HT-1080 IDH1 knockdown viability, ATP luminescence, 48 h | Potency, µM (top dose mostly 46.1 µM), for inactives: at the top dose activity, negative = toxicity, actives largely listed as cytotoxic | 2% of 360,000 active | AID 686971, 2013;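 further: potency means the concentration at half of the fitted maximal effect; 0% = DMSO wells and -100% = cell-free medium wells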
#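 Viability of IDH1-knockdown HT-1080 fibrosarcoma cells was assessed by CellTiter-Glo after 48 h at 37 °C with titrated compound; concentration-effect curves were classified by fit quality and response size.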
# TDP1 cell CPT: qHTS for Inhibitors of human tyrosyl-DNA phosphodiesterase 1 (TDP1): qHTS in cells in presence of CPT; chicken DT40 Tdp1-/-;hTDP1 cells + 20 nM CPT, ATP luminescence, 48 h; Potency, µM (top dose mostly 46.2 µM), for the others: at the top dose activity change, negative = growth inhibition, hits mostly inhibitors; 12% of 420,000 active; AID 686979, 2013; further: potency means the concentration at half of the fitted maximal effect; nearly all actives have a fitted effect of over 55% in size
#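 Chicken DT40 Tdp1-/- cells complemented with human TDP1, 400 cells/well, exposed to compounds plus 20 nM camptothecin for at least 48 h at 37 C; viability read as ATP content by CellTiter-Glo luminescence.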
# * hit, by the source's call; ? = inconclusive; / = not tested or not shown; [ ] = remark or other dose. Unless noted, the call rests on the fitted dose curve; in most records, active means well fitted curve in the direction sought with a large enough effect; inconclusive means small, poorly fitted or top-dose-only effect, or another doubt; inactive means no such curve, though single readings can be large; an effect the other way counts as inactive or inconclusive. Unless noted, on the % scale 0 is the no-effect control and ±100 the full control effect.
SMILES,HT1080-NT tox,IL1B secr inh,TDP1 cell noCPT,ALOX12 inh,HT1080 IDH1KD tx,TDP1 cell CPT
Cc1onc(-c2ccccc2)c1C(=O)NN=Cc1cc(Cl)cc(Cl)c1O,/,/,/,13µM*,/,/
O=S1(=O)N=C(Nc2ccccc2)c2ccccc21,/,/,/,-4%,/,/
Cc1ccc(C)c(NC(=O)c2cc(S(=O)(=O)NCCC3=CCCCC3)ccc2F)c1,/,/,21µM*,?,/,?
Cc1ccc(C2=NN(C(=O)c3ccco3)C(O)(C(F)(F)F)C2)cc1 (stereo not given),2%,-66*,?,?,-11%,?
CC1(C)CNC(=O)c2sc(N3CCOCC3)nc2C1,-6%,-17,21µM*,18%,-4%,8.2µM*
CCOc1ccc(NC(=O)CCC2CCN(c3cc(NC4CC4)ncn3)CC2)cc1,/,/,/,25%,/,/
O=C(Cn1nnc(-c2ccc3c(c2)OCO3)n1)Nc1ccccc1C(=O)O,1%,16,-4%,22µM*,-12%,-9%
CN(C)CCCN(C(=O)c1ccc(Br)s1)c1nc2cc3c(cc2s1)OCCO3,-10%,-93*,?,?,?,29µM*
CC1CCC(N2CC(=O)N(C3CCCCC3)C(c3ccc(F)cc3)C2=O)CC1 (stereo not given),/,/,-21%,-20%,/,4%
Cc1ccc(CNS(=O)(=O)c2ccc3c(c2)N(Cc2noc(C)n2)C(=O)CO3)cc1,/,/,/,-1%,/,/
CCNC(=O)Cc1ccc(S(=O)(=O)N2CCOCC2)s1,1%,15,8%,-2%,5%,9%
CCOc1ccccc1N(C)C(=O)C1CCCN(c2ncnc3c2nc2n3CCCCC2)C1 (stereo not given),/,/,-11%,-1%,/,-30%
O=C1NCCCCCCN(C(=O)c2cccs2)[C@H]2C[C@H](C(=O)N3CCc4ccccc4C3)C[C@@H]12,/,/,/,27%,/,/
COc1ccc(-c2nc(CSCC(=O)N3CCc4ccccc4C3)c(C)o2)cc1OC,-12%,?,21µM*,?,-10%,?
NC(=O)C1=C(Nc2ccc(F)cc2F)c2ccccc2S1(=O)=O,/,/,/,10%,/,/
CN1C[C@@H](N)C[C@H]1c1nc(-c2ccc3c(c2)OCO3)no1,/,/,/,53%[176 µM],/,/
CCC(CC)N=C1NS(=O)(=O)c2cc([N+](=O)[O-])ccc21,-27%,24,21µM*,-19%,-15%,?
CCC1CCc2c(sc3nc(SCC(=O)NCc4ccco4)n(-c4ccccc4)c(=O)c23)C1 (stereo not given),8%,33,?,0%,13%,29µM*
O=C(Nc1cccc(-n2cccn2)c1)C1CCCN(C(=O)N2CCOCC2)C1 (stereo not given),/,/,/,4%,/,/
Cc1cc(C)cc(OCc2nc3ncc(Br)cc3[nH]2)c1,?,41,2.3µM*,3%,?,2.3µM*
Cc1sc2nc(CN3CCCCC3)nc(Nc3ccc4c(c3)OCCO4)c2c1C,11%,0,2%,3%,9%,0%
CC1(C(=O)Nc2cccc3ncccc23)CCN1C(=O)Cc1ccc(-c2ccccc2)cc1 (stereo not given),?,-10,16µM*,?,?,23µM*
Cn1nccc1-c1nccc2c(=O)cc(N3CCOCC3)oc12,/,/,/,16%[176 µM],/,/
COc1ccc(C)cc1-n1ccnc1SCC(=O)Nc1nccs1,/,/,/,-12%,/,/
N#Cc1ccc(C(=O)N2CCC3CC2c2cc(N4CCCCC4)ccc23)cc1 (stereo not given),-2%,10,16µM*,11%,-1%,16µM*
SMILES,HT1080-NT tox,IL1B secr inh,TDP1 cell noCPT,ALOX12 inh,HT1080 IDH1KD tx,TDP1 cell CPT
COc1ccc(C2CC(=O)c3c(C)nc(N4CCN(Cc5ccccc5)CC4)nc3C2)cc1OC (stereo not given),1%,-2,13µM*,0%,-14%,12µM*
N#C/C(=C\c1ccc(OCC(N)=O)cc1)c1ccccc1,11%,-13,-25%,4%,8%,-18%
CCc1ccc(O)c(N=Cc2cccc(C)c2O)c1,?,22,21µM*,?,?,21µM*
CC(=O)NC1(C(F)(F)F)C(=O)Nc2c1c(=O)[nH]c(=O)n2Cc1ccccc1 (stereo not given),/,/,/,-8%,/,/
COCCCNC(=O)/C(C#N)=C/c1ccc(OCC(=O)O)c(OC)c1,12%,-3,-11%,-21%,?,-2%
CCCCOc1ccccc1N1CCN(CCCN2C(=O)C3CCCN3C2=O)CC1 (stereo not given),3%,0,7%,?,9%,-25%
COc1cccc(C(=O)C(C#N)=C(SC)SC)c1,-7%,-5,2.3µM*,-29%,0%,2.6µM*
CCOC(=O)c1ccc(N2C(=O)c3[nH]nc(-c4ccc(C)cc4)c3C2c2cccc(F)c2)cc1 (stereo not given),/,/,?,0%,/,23µM*
